# TGFb SMAD3 inh – qHTS for Inhibitors of TGF-b. HepG2 CAGA-GFP TGF-b/SMAD3 reporter, GFP fluorescence, 18 h; TGF-beta stimulated, 500 pg/mL final. Potency, µM (series often up to 46.1 µM), hits mostly inhibitors. 410,000 compounds, 1.2% hits. AID 588855, 2011; also: nearly all actives have a fitted effect of over 65% in size
#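 Cell-based qHTS in HEPG2 carrying a CAGA-GFP Smad reporter; compounds added before 500 pg/mL final TGF-beta, 18 h incubation at 37 degrees C, GFP fluorescence quantified per cell by imaging cytometry.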
# HepG2 viability – qHTS for Inhibitors of TGF-b: Cytotox Counterscreen; HepG2 CAGA-GFP viability, ATP luminescence, 18 h; Potency, µM (doses to about 46.1 µM), hits mostly cytotoxic; 410,000 compounds, 0.76% hits; AID 588856, 2011
#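 HepG2 CAGA-GFP cells (1000/well, DMEM with 1% FBS) received compound, then TGF-beta at 500 pg/mL final, and were incubated 18 hours at 37 degrees C. Viability was read by CellTiter-Glo luminescence. Media-only wells were set as complete cell-killing and DMSO as no toxicity.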
# HT1080 IDH1KD tx – qHTS for induction of synthetic lethality in tumor cells producing 2HG: qHTS for the HT-1080-IDH1KD cell line. HT-1080 IDH1 knockdown viability, ATP luminescence, 48 h. Potency, µM (titrated, usually from 46.1 µM), usual class: cytotoxic. 360,000 compounds, 2% hits. AID 686971, 2013
#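 HT-1080-IDH1KD cells (IDH1 knocked down), 750/well in RPMI with 5% FBS, treated with compound 48 h at 37 degrees C. Viability by CellTiter-Glo luminescence, normalised to DMSO and no-cell wells; concentration-response curves classed.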
# KB-3-1 tox – qHTS assay for MDR1-selective chemotherapeutics: Primary screen using the parental adenocarcinoma cell KB-3-1; Potency, µM (titrated, usually from 46.1 µM), actives largely listed as cytotoxic; 400,000 compounds, 1.4% hits; KB-3-1 viability, CellTiter-Glo ATP luminescence, 72 h; also: nearly all actives have a fitted effect of over 60% in size
#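 Viability of parental KB-3-1 cells, measured by CellTiter-Glo luminescence, followed a 72 h incubation at 37 °C with pinned compounds in phenol-red-free DMEM containing 10% FBS.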
# HT1080-NT tox – qHTS for induction of synthetic lethality in tumor cells producing 2HG: qHTS for the HT-1080-NT fibrosarcoma cell line; Potency, µM (top dose mostly 46.1 µM), hits mostly cytotoxic; HT-1080-NT fibrosarcoma viability, CellTiter-Glo ATP luminescence, 48 h; 360,000 compounds, 1.6% hits;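 also: NT is the 2HG producing partner of a matched IDH1 knockdown line; nearly all actives have a fitted effect of over 55% in size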
#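 Fibrosarcoma NT cells, 750 per well in 5% FBS RPMI, were exposed to compound for 48 hours. Viability: CellTiter-Glo luminescence.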
# KB-V1 cytotox – qHTS assay for MDR1-selective chemotherapeutics: Primary screen using the drug-selected MDR subline cells KB-V1 | KB-V1 MDR cells viability, CellTiter-Glo, 72 h | Potency, µM (doses to about 46.1 µM), actives largely listed as cytotoxic | 400,000 compounds, 3.4% hits; also: nearly all actives have a fitted effect of over 60% in size
#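 Luminescent ATP read-out (CellTiter-Glo, 10 min) measures survival of drug-selected KB-V1 MDR cells after 72 h, 37 degrees C compound exposure. Medium: phenol-red-free DMEM, 10% FBS. Values from fitted concentration-response curves.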
# Numbers stand for hits; . = inactive; ? = inconclusive; / = no result shown; [ ] = dose if it differs, or a comment. In the library only some 6.6% were active in any assay of this set; here they are far more common. Calls follow the shape of the dose curve; as a rule, active = well fitted curve in the direction sought with a large enough effect; inconclusive = small, poorly fitted or top-dose-only effect, or another doubt; inactive = no such curve, though single readings can be large; an effect the other way counts as inactive or inconclusive.
SMILES,TGFb SMAD3 inh,HepG2 viability,HT1080 IDH1KD tx,KB-3-1 tox,HT1080-NT tox,KB-V1 cytotox
CCCCn1nnnc1C(c1cc2ccccc2o1)N1CCN(CCN(C)C)CC1 (configuration not stated),/,/,.,.,?,.
CCN1CCN(C2=C(NS(=O)(=O)c3ccc(C)cc3)C(=O)c3ccccc3C2=O)CC1,12.6µM,11.2µM,?,?,?,?
Oc1ccccc1CN(Cc1ccco1)CC(O)COCc1ccc(Cl)cc1 (configuration not stated),?,.,?,.,?,?
CCCCN(C)C(=O)Cn1c(SCC(=O)Nc2ccc(C)c(C)c2)nc2ccccc21,.,.,/,.,/,.
N#C/C(C(=O)N1CCCCC1)=C1\Nc2ccccc2S1,.,.,.,.,.,.
COc1ccc(/C=C/C(=O)c2nc3ccccc3n2CC(=O)c2ccc(OC)cc2)cc1,.,.,.,.,.,23µM
COc1cccc(-c2ccnc3c(-c4ccccc4)c(C)nn23)c1,.,.,/,.,/,.
Cc1ccc(C)c(SC2=NS(=O)(=O)c3ccccc32)c1,/,/,/,.,/,.
COc1ccc(C(=O)Nc2nc3ccccc3s2)c(OC)c1,.,18µM,21µM,7.3µM,21µM,6.5µM
Oc1ccc(-c2csc(-c3cccnc3)n2)c(O)c1,.,.,.,5.8µM,?,?
COc1ccc(-c2cc(C(=O)N3CCN(C(c4ccccc4)c4ccccc4)CC3)no2)cc1,.,.,.,?,.,21µM
COc1ccc(OC)c(-c2noc(N3CCN(c4cc(C)ccc4C)CC3)n2)c1,?,.,/,.,/,.
O=[N+]([O-])c1ccc(N2CCCC2)cc1NC(c1ccccc1)c1ccccc1,?,.,.,.,.,.
Cc1nc([N+](=O)[O-])c(Br)n1CC(=O)c1ccc(Cl)cc1,?,.,18µM,18µM,?,?
Cc1ccc2cc(-c3noc(C(C)(C)C)n3)c(=O)[nH]c2c1,?,.,.,.,?,18µM
COc1ccc(C2CC(C(F)(F)F)n3nc(C(=O)NCc4c(C)nn(C)c4C)c(Cl)c3N2)cc1 (configuration not stated),?,.,.,?,?,6.51µM
Cc1ccc(Cn2c(=O)n(Cc3ccccc3)c(=O)c3c(C)c(C)sc32)cc1,.,.,/,.,/,.
COc1ccc(COc2ccsc2C(=O)Nc2ccc(Cl)cc2)cc1,.,.,?,.,?,9.2µM
CC(=O)Nc1ccc(NC(=O)CN2C(=O)CC(c3ccco3)Sc3ccccc32)cc1 (configuration not stated),.,.,/,.,/,.
CCn1c(C(=O)NCc2ccc(C)cc2)cc2sc(Cl)cc21,/,.,/,/,/,/
Cc1cc(S(=O)(=O)N2CCN(c3ccccc3F)CC2)ccc1-n1cnnn1,.,.,.,?,.,21µM
C=CCn1c2ccccc2c2nnc(SCCCn3c(=O)[nH]c4ccccc43)nc21,.,.,16.4µM,?,?,?
Clc1cccc(Cc2c(-c3cccc(Cl)c3)nc3ccc(Br)cn23)c1,14µM,.,?,.,.,.
Cc1nn(CC(=O)Nc2ccc(C(C)C)cc2)c(=O)c2c(C)n(-c3ccc(Cl)cc3)nc12,.,.,/,/,/,/
CCCC(C)Sc1nc2c([nH]1)c(=S)n(C)c(=O)n2C (configuration not stated),?,.,.,?,.,8.2µM
SMILES,TGFb SMAD3 inh,HepG2 viability,HT1080 IDH1KD tx,KB-3-1 tox,HT1080-NT tox,KB-V1 cytotox
O=[N+]([O-])c1ccc(S(=O)(=O)NCc2nc3cccnc3n2Cc2ccccc2Cl)cc1,?,.,/,/,/,/
NC(=S)N/N=C1\CCOc2ccc(Cl)cc21,8.91µM,.,.,?,.,?
CC(C)COc1ccc(C(=O)CCN2CCCCC2)cc1,?,.,?,15µM,18µM,.
O=C(c1ccccc1)N(C1=NCCCCS1)c1ccccc1,.,.,.,.,.,?
CCN(CC)C(=O)c1ccc2nc(-c3ccccc3)c(-c3ccccc3)nc2c1,.,.,.,?,.,4.1µM
COc1cccc(Cn2cnc(-c3ccccc3OC)c2-c2cccs2)c1,/,/,.,?,?,.
NC(=O)CSc1cn(Cc2cccc(F)c2)c2ccccc12,.,.,.,.,.,.
COc1ccc(CC2(CO)COc3ccccc3C2=O)cc1 (configuration not stated),.,.,?,?,?,13µM
Cc1ccc(-c2nnc(N3CCN(C(=O)CN4CCOCC4)CC3)c3ccccc23)cc1,.,.,.,.,.,13µM
COc1ccc(S(=O)(=O)NCCc2csc(-c3cccc(F)c3)n2)cc1OC,?,.,/,.,/,.
CCCCCCCCCCCCCCC(O)C[N+](C)(CCO)CCO (configuration not stated),?,.,18µM,?,?,.
COc1c(Br)cc(Br)cc1/C=N/NC(=O)c1ccncc1,.,.,.,.,.,.
Cc1ccc(CNC(=O)CN2C(=O)CSc3ccc(S(=O)(=O)N(C)C)cc32)cc1,.,.,/,.,/,.
Clc1ccc2nc(COc3ccccc3)[nH]c2c1,.,.,8.2µM,?,13µM,.
O=C(CCBr)Nc1cccc2cccnc12,.,.,/,/,/,/
O=S1(=O)C2CC3C=CC2(O3)C(O)C(Cc2ccccc2)N1Cc1cccc(F)c1 (configuration not stated),?,.,/,/,/,/
COc1cc2[nH]c(=O)n(CCCC(=O)N3CC=C(c4ccccc4)CC3)c(=O)c2cc1OC,?,.,.,.,.,?
CCN(CC)S(=O)(=O)c1ccc(C(=O)NNC(=O)C2COc3ccccc3O2)cc1 (configuration not stated),.,.,.,.,.,.
